# In the library only some 2.1% were active in any assay of this set; here they are far more common.
# APP transl inh – APP translation inhibition; AID 1285; SH-SY5Y APP 5'UTR-luciferase reporter, luminescence; 0.82% of 190,000 active; inhibition, % at 2 µM;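 active means inhibition above a set limit, derived from the sample mean plus 3 SD, cut at about 45% in these data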
# IEC-6 cytotox – IEC-6 cytotoxicity, counter-screen for KLF5 inhibitors; luminescence viability; inhibition, % at 5 µM; 0.78% of 290,000 active; AID 1825;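 further: 0% = plate median of test compound wells and 100% = cytotoxic reference compound wells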
# aSyn UTR inh – 5' untranslated region of α-synuclein, MLPCN primary screen. alpha-synuclein 5'UTR reporter, inhibitor activity. inhibition, % (tested at 7.5 µM). 0.82% of 300,000 active; in the data active means inhibition above about 60%;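 further: H4 neuroglioblastoma cells stably carrying SNCA 5'UTR luciferase fusion; 0% = DMSO wells and 100% = positive control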
# BaF3 tox – counter-screen for JAK2V617F inhibitors: parental Ba/F3 viability inhibitors | 1.1% of 220,000 active | CellTiter-Glo ATP luminescence | inhibition, % at 5.6 µM;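 active means inhibition above a per-campaign cutoff, the mean inhibition of all tested compounds plus 3 SD, cut at about 27% in these data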;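 further: 0% = DMSO wells and 100% = JAK Inhibitor I control wells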
# Ba/F3 V617F tox – reduce viability of Ba/F3 cells dependent on JAK2V617F | Ba/F3 EpoR-JAK2V617F viability, ATP luminescence | inhibition, % at 5.6 µM | 1.1% of 220,000 active;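 active means inhibition above the campaign mean plus 3 SD over all tested compounds, cut at about 24% in these data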;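 further: cytokine-independent growth of Ba/F3 cells driven by EpoR plus mutant JAK2; 0% = DMSO-treated cells and 100% = JAK inhibitor I control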
# KLF5 inh – inhibitors of KLF5 expression. DLD-1 KLF5 promoter-luciferase reporter, luminescence. 0.23% of 290,000 active. AID 1700. inhibition, % at 5 µM;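 active means inhibition above a per-plate limit of that plate's mean compound inhibition plus 3 SD, cut at about 60% in these data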;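 further: 0% = DMSO wells and 100% = LY294002 at 200 µM; higher means less KLF5 promoter-driven luciferase light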
# IEC-6 cytotox cf – IEC-6 cytotoxicity, confirmation assay; shares compounds with IEC-6 cytotox; IEC-6 rat intestinal epithelial viability, luminescence; inhibition, % at 5 µM; 63% of 1,900 active; AID 1907;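 further: 0% = vehicle and 100% = reference cytotoxic drug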
# * hit, by the source's call; x = no result given; ! = repeats disagree. Unless noted, no stated cut-off is given here; in the data, active means inhibition above about 22%; inactive means the rest.
SMILES,APP transl inh,IEC-6 cytotox,aSyn UTR inh,BaF3 tox,Ba/F3 V617F tox,KLF5 inh,IEC-6 cytotox cf
COc1cccc(NC(=O)CSC2=C(C#N)C(c3ccco3)C3=C(CCCC3=O)N2)c1 (configuration not stated),8,50*,-26,76*,67*,45,5
COc1cc(CC(=O)OCC(=O)c2ccc3c(c2)OCCO3)cc(OC)c1OC,94*,88*,100*,79*,72*,42,56*
COc1ccc(CN(C)c2ncnc3sccc23)c(OC)c1OC,x,23*,-9,x,x,32,10
COc1ccccc1NC(=O)c1ccccc1NC(=O)c1cccs1,x,0,-1,x,x,-6,x
CCCNc1nc2c(c(=O)n(C)c(=O)n2C)n1CCc1ccccc1,-7,0,-17,3,-1,2,x
CCc1ccc(OCC(=O)NNC(=S)NC(=O)C2CC2)c(Br)c1,x,30*,x,x,x,14,11
O=C(/C=C/c1ccc(O)cc1)c1ccc(NC2=C(N3CCCCC3)C(=O)c3ccccc3C2=O)cc1,-22,-4,-35,2,2,46,x
COc1cccc(N2CC(O)=C(c3nc4ccccc4c(=O)[nH]3)C2=N)c1,93*,51*,-4,81*,78*,48,64*
COCCOC(=O)c1[nH]c2c(c1C)C(=O)CC(c1ccc(F)cc1)C2 (configuration not stated),-16,19,1,10,2,9,x
CCN1CCN(CCNC(=O)c2ccc(/C=C3/Sc4ccccc4N(Cc4ccccc4C)C3=O)cc2)CC1,-1,30*,26,14,7,-71,18
N#CC(C#N)=C1C=CC=CN1/C(=C\c1ccccc1)C(=O)c1cccs1,-6,3,-9,-2,-4,-16,x
CSC(=S)N/N=C(\C)c1ccc(Br)cc1,5,0,-39,11,0,-21,x
CCOc1ccc(C(=O)C[n+]2cccc3cc(C)ccc32)cc1,x,1,5,x,x,-10,x
Cc1nn(C)cc1S(=O)(=O)Nc1cccc(Cl)c1,x,-1,26,x,x,-4,x
CN1/C(=C\C(=O)COC(=O)c2ccco2)C(C)(C)c2ccccc21,-30,5,17,4,12,-14,x
Cc1nc2ccccc2c(=O)n1/N=C/c1ccccc1,-12,5,-41,-3,-6,-3,x
CCC1=Nc2cc(C(=O)NCC3CCCO3)ccc2Sc2ccc(Br)cc21 (configuration not stated),17,28*,-59,15,-1,9,31*
CCOC(=O)C1CCCN(C(=O)c2cc(S(=O)(=O)N3CCCCC3)c[nH]2)C1 (configuration not stated),x,5,-2,x,x,-19,x
Cc1ccc(/C=N/n2c(C3CCCCC3)n[nH]c2=S)cc1,x,-4,15,x,x,-5,x
CC(C)(C)c1ccc(C(=O)NNC(=S)NC(=O)c2cccnc2)cc1,x,30*,60,x,x,27,23*
Cc1ccc2nc(SCc3nnc(-c4ccccc4Br)o3)[nH]c2c1,-16,22*,29,4,-4,-7,15
O=C(CCC(=O)N(CC(=O)NC1CCCCC1)c1ccc(F)cc1)Nc1ccccn1,x,5,-12,x,x,-13,x
CCOc1ccc(-c2[nH]ncc2-c2ccc(OC)c(OC)c2)c(O)c1,70*,41*,x,59*,53*,47,50*
O=C(Nc1ccccc1F)N1CCc2ccccc2C1,x,-3,-42,x,x,-152,x
CCc1ccc(CNC(=O)Cc2ccc(NC(=O)C3=C(C)OCCS3)cc2)cc1,x,78*,66*,x,x,43,53*
SMILES,APP transl inh,IEC-6 cytotox,aSyn UTR inh,BaF3 tox,Ba/F3 V617F tox,KLF5 inh,IEC-6 cytotox cf
COc1ccc(Nc2oc(COc3cccc(C)c3)nc2C#N)cc1,-4,5,29,6,1,-44,x
COc1ccc(-n2c(=S)[nH]c3cc(C(=O)Nc4ccc(F)cc4)ccc3c2=O)c(OC)c1,x,32*,-142,x,x,50,18
O=C(CC1(O)C(=O)N(CCc2ccccc2)c2ccccc21)c1ccccn1 (configuration not stated),-19,-3,-11,6,1,-10,x
Cc1cccc(Nc2nc(N3CCOCC3)nc(N3CCOCC3)n2)c1,x,64*,-6,x,x,-35,37*
CC1(C)Cc2nc3sc4c(SCC(=O)NCc5ccccc5)ncnc4c3cc2CO1,67*,48*,64*,36*,53*,15,51*
Cc1ccc2nc(C)c(CN3CCN(c4ccc([N+](=O)[O-])cc4Cl)CC3)n2c1,x,26*,52,x,x,-7,47*
COc1cccc(-c2ocnc2C(=O)Nc2ccc(N3CCOCC3)cc2N2CCOCC2)c1,x,-11,-4,x,x,-23,x
Cc1cccc(N2CCN(C(=O)c3cc(S(=O)(=O)N4CCCC4)cn3C)CC2)c1C,x,52*,35,x,x,43,16
CS(=O)(=O)NCc1ccc(C(=O)NC2CCCCC2)cc1,-3,37*,22,5,4,-6,11
Cc1sc2nc(-c3ccccn3)[nH]c(=O)c2c1-c1ccccc1,23,28*,x,3,-2,-14,33*
Cc1sc2ncnc(N3CCC(C(=O)Nc4ccc(Br)cc4Br)CC3)c2c1C,x,x,-3,x,x,x,x
CC1=Nc2ccccc2/C1=C/c1nc(-c2ccc(C)s2)oc1O,2,6,-2,9,4,-1,x
CCN(CC)CCNc1ccc(CO)c2sc3ccccc3c(=O)c12,20,54*,-35,47*,66*,13,64*
CN(C)c1nc(=NCc2ccco2)ss1,x,97*,-4,8,12,-5,30*
Cc1cc2occ(CC(=O)N(CC(C)C)c3c(N)n(Cc4ccccc4)c(=O)[nH]c3=O)c2cc1C,x,x,-5,x,x,x,x
O=S(=O)(/C(=C/c1ccc(C(F)(F)F)cc1)c1nc2ccccc2[nH]1)c1ccccc1,60*,53*,-62,11,42*,-8,48*
CCCCC(=O)N/N=C/c1ccc(Sc2cccc3cccnc23)o1,-1,7,38,2,0,-22,x
NC(=O)Cn1c(=O)n(CCC(=O)Nc2ccc(F)cc2)c(=O)c2sccc21,x,0,-25,x,x,-28,x
Cc1ccc(S(=O)(=O)N/N=C/c2ccc(C#N)cc2)cc1,x,-2,-9,x,x,-12,x
Cc1c(C(=O)C(=O)N2c3ccccc3CC2C)c2ccccc2n1C (configuration not stated),-7,9,-8,8,3,4,x
CN(C)S(=O)(=O)c1ccc(C(=O)Nc2nnc(-c3cccs3)o2)cc1,-3,15,13,0,4,7,x
CSCCC(=O)N1CCCC(N(C)CCc2ccccc2)C1 (configuration not stated),x,6,2,x,x,-15,x

# Assay outcomes from PubChem BioAssay.
